These results are taken from PubChem BioAssay (NCATS).

The structures appear in SMILES notation. Inconclusive results are not listed. Activity calls are given as the source filed them. Calls follow the shape of the dose curve; as a rule, active = well fitted inhibition curve with a large enough effect; inconclusive = small, poorly fitted or top-dose-only effect; inactive = no such curve, though single readings can be large or run the other way.

The assay can be described thus: Counterscreen for APE1 Inhibitors: Fluorescent Dye Displacement Validation Assay (AID 1707).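 Also: plate controls were ThO with dsDNA and no compound for no effect and ThO without dsDNA for full effect.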 The settings on record: fluorescent dye displacement from DNA; series mostly up to 57.1 µM; activity change, negative = inhibition: at the top concentration. The source says: In order to distinguish true inhibitors of DNA-processing enzymes from promiscuous DNA-binding compounds among screening assay hits, we developed a homogeneous and miniaturized assay based on fluorescent dye displacement test as originally described by Tse and Boger (Accounts of Chemical Research (2004) 37: 61-69). The assay is based on the strong enhancement of fluorescence when Thiazole Orange (ThO) binds to double-stranded DNA: conversely, in the presence of a DNA-binding compound, Thiazole Orange is displaced from the DNA and its fluorescence is reduced.
Buffer. 50 mM Tris-HCl (pH7.5) containing 50mM NaCl, 2 mM MgCl2, and 0.01% Tween-20.
Buffer containing 250 nM ThO in columns 3 and 4 as negative control (no dsDNA).
Reaction mixture: 250 nM ThO and 50 nM dsDNA at final concentration dispensed throughout the plate: in columns 1, 2, 5-48. Column 1 is neutral (100% activity).
5''TAMRA- TC ACC FTC GTA CGA CTC
3'' AG TGG GAG CAT GCT GAG
where F denotes tetrahydrofuran.
Control: Pintool transfer of control compound WB64 (W4761, Sigma-Aldrich) to column 2 of all assay plates as a two-fold 16-point dilution in duplicate (concentration range 5.75 uM - 0.175 nM).
Four uL of reaction mixtures were dispensed to 1536-well Greiner black solid bottom plates. Compounds (23 nL) were transferred […] in order to measure the endpoint fluorescence using 480 nm excitation and 540 nm emission fluorescence protocol.
In general terms: A counterscreen serves to expose hits that act by an unwanted route or on another target.
On to `Cc1ccccc1N1C(=O)c2cc(S(N)(=O)=O)c(Cl)cc2NC1C` (stereo not given), for which the “activity change, negative = inhibition” value was -0.151% (inactive). As for `Cn1ccc2cc3c(cc21)CCN3C(=O)Nc1cccnc1`, the “activity change, negative = inhibition” value is 8.96% (inactive).

Regarding `NC(CO)C(=O)NNCc1ccc(O)c(O)c1O` (stereo not given), the “activity change, negative = inhibition” value is 49.4% (inactive).

Turning to `COc1ccccc1OCC(O)CN1CCN(CC(=O)Nc2c(C)cccc2C)CC1` (stereo not given), the “activity change, negative = inhibition” value was -5.86% (inactive). In the case of `COc1nc(C)nc(Cl)c1NC1=NCCN1`, the “activity change, negative = inhibition” value was 1.38% (inactive). `O=C(C1CCCCC1)N1CC(=O)N2CCc3ccccc3C2C1` (stereo not given): the “activity change, negative = inhibition” value is 1.5% (inactive). As for `O=C1N(c2ccccc2)c2ccccc2C1(Cc1ccncc1)Cc1ccncc1`, the “activity change, negative = inhibition” value is -0.911% (inactive).

With `COc1ccc2c(c1)c(CC(=O)O)c(C)n2C(=O)c1ccc(Cl)cc1`, the “activity change, negative = inhibition” value is -2.23% (inactive). For `Clc1ccccc1C(c1ccccc1)(c1ccccc1)n1ccnc1`, the “activity change, negative = inhibition” value is 0.576% (inactive).

In the case of `Cn1cnc2c1c(=O)[nH]c(=O)n2C`, the “activity change, negative = inhibition” value is 0.19% (inactive).

In the case of `CC(CCc1ccc(O)cc1)NCCc1ccc(O)c(O)c1` (stereo not given), the “activity change, negative = inhibition” value was 2.59% (inactive). The same measure, in the same setting: next, `Clc1ccc(C(c2ccccc2Cl)C(Cl)Cl)cc1` (stereo not given): -2.38% (inactive). `O=C(CCCN1CCC(O)(c2ccc(Cl)cc2)CC1)c1ccc(F)cc1`: the “activity change, negative = inhibition” value is -0.569% (inactive). Regarding `CC(C)NCC(O)c1ccc(O)c(O)c1` (stereo not given), the Potency entry was “inactive”. `OCCN1CCN(CCCN2c3ccccc3Sc3ccc(C(F)(F)F)cc32)CC1`: the “activity change, negative = inhibition” value was 1% (inactive). Consider `Clc1ccc2c(c1)C(N1CCNCC1)=Nc1ccccc1O2`, for which the “activity change, negative = inhibition” value was 2.42% (inactive).

On to `CN(C)CCC=C1c2ccccc2C=Cc2ccccc21`, for which the “activity change, negative = inhibition” value is 2.05% (inactive). Consider `Fc1ccc([C@@H]2CCNC[C@H]2COc2ccc3c(c2)OCO3)cc1`, for which the “activity change, negative = inhibition” value was -1.16% (inactive). Same read-out and setting: for `COc1ccc(C2CNC(=O)C2)cc1OC1CCCC1` (stereo not given) the value was -0.463% (inactive). As for `CCC1(C)CC(=O)NC1=O` (stereo not given), the “activity change, negative = inhibition” value is 1.49% (inactive). Same read-out and setting: for `Nc1nc2c(ncn2COC(CO)CO)c(=O)[nH]1` the value was 1.92% (inactive); for `Nc1nnc(-c2cccc(Cl)c2Cl)c(N)n1`, -0.342% (inactive); for `Nc1c2c(nc3ccccc13)CCCC2`, -1.92% (inactive). For `CCCCc1oc2ccccc2c1C(=O)c1cc(I)c(OCCN(CC)CC)c(I)c1`, the “activity change, negative = inhibition” value was 0.104% (inactive). Regarding `CN(C)CCCN1c2ccccc2CCc2ccc(Cl)cc21`, the “activity change, negative = inhibition” value is 2.65% (inactive). Regarding `CC(COc1ccccc1)N(CCCl)Cc1ccccc1` (stereo not given), the “activity change, negative = inhibition” value was -0.732% (inactive). With `CN1CCN2c3ccccc3Cc3ccccc3C2C1` (stereo not given), the “activity change, negative = inhibition” value is -1.31% (inactive). On to `C[C@](N)(Cc1ccc(O)c(O)c1)C(=O)O`, for which the “activity change, negative = inhibition” value was 5.76% (inactive).

As to `CC(C)(Oc1ccc(C2CC2(Cl)Cl)cc1)C(=O)O` (stereo not given), the “activity change, negative = inhibition” value was -0.289% (inactive).

For the compound `CCCNCC(O)COc1ccccc1C(=O)CCc1ccccc1` (stereo not given), the “activity change, negative = inhibition” value was -1.97% (inactive). `O=c1[nH]cc(F)c(=O)[nH]1`: the “activity change, negative = inhibition” value was 2.53% (inactive). As for `CCc1cccc2c3c([nH]c12)C(CC)(CC(=O)O)OCC3` (stereo not given), the “activity change, negative = inhibition” value was 1.21% (inactive). `Cc1cnc(C(=O)NCCc2ccc(S(=O)(=O)NC(=O)NC3CCCCC3)cc2)cn1`: the “activity change, negative = inhibition” value was -3.01% (inactive). Take `O=C(c1ccc(F)cc1)C1CCN(CCn2c(=O)[nH]c3ccccc3c2=O)CC1`: the “activity change, negative = inhibition” value was -5.4% (inactive). Consider `COc1cc2c(c(OC)c1OC)-c1ccc(OC)c(=O)cc1[C@@H](NC(C)=O)CC2`, for which the “activity change, negative = inhibition” value was -0.87% (inactive). As to `CN1CCN(CCCN2c3ccccc3Sc3ccc(Cl)cc32)CC1`, the “activity change, negative = inhibition” value is -0.906% (inactive). As for `COC(=O)Nc1nc2ccc(C(=O)c3cccs3)cc2[nH]1`, the “activity change, negative = inhibition” value is 29.6% (inactive).

`N[C@@H](Cc1c[nH]c2ccc(O)cc12)C(=O)O`: the “activity change, negative = inhibition” value was 3.08% (inactive). With `CC1COc2c(N3CCN(C)CC3)c(F)cc3c(=O)c(C(=O)O)cn1c23` (stereo not given), the “activity change, negative = inhibition” value was 0.389% (inactive). As to `O=c1c(-c2ccc(O)cc2)coc2cc(O)cc(O)c12`, the “activity change, negative = inhibition” value is -3.42% (inactive).
